Assay results as given in the supplement of paper PMC11732987, “Enantioselective OTUD7B fragment discovery through chemoproteomics screening and high-throughput optimisation” (Communications Chemistry, 2025).

What was measured:
Assay in all cases: log2 ratio of Biotin-Ahx-Ub-VS probe labelling (fragment/DMSO); higher = less target engagement (more negative = stronger competition), active = hit call of the paper (q ≤ 0.05, log2 ratio ≤ -1)
Conditions in all cases: compound concentration: 200 uM; treatment time: 3 h
USP42 = target: T1, USP42 (UniProt Q9H9J4)
T1 sequence (whole entry): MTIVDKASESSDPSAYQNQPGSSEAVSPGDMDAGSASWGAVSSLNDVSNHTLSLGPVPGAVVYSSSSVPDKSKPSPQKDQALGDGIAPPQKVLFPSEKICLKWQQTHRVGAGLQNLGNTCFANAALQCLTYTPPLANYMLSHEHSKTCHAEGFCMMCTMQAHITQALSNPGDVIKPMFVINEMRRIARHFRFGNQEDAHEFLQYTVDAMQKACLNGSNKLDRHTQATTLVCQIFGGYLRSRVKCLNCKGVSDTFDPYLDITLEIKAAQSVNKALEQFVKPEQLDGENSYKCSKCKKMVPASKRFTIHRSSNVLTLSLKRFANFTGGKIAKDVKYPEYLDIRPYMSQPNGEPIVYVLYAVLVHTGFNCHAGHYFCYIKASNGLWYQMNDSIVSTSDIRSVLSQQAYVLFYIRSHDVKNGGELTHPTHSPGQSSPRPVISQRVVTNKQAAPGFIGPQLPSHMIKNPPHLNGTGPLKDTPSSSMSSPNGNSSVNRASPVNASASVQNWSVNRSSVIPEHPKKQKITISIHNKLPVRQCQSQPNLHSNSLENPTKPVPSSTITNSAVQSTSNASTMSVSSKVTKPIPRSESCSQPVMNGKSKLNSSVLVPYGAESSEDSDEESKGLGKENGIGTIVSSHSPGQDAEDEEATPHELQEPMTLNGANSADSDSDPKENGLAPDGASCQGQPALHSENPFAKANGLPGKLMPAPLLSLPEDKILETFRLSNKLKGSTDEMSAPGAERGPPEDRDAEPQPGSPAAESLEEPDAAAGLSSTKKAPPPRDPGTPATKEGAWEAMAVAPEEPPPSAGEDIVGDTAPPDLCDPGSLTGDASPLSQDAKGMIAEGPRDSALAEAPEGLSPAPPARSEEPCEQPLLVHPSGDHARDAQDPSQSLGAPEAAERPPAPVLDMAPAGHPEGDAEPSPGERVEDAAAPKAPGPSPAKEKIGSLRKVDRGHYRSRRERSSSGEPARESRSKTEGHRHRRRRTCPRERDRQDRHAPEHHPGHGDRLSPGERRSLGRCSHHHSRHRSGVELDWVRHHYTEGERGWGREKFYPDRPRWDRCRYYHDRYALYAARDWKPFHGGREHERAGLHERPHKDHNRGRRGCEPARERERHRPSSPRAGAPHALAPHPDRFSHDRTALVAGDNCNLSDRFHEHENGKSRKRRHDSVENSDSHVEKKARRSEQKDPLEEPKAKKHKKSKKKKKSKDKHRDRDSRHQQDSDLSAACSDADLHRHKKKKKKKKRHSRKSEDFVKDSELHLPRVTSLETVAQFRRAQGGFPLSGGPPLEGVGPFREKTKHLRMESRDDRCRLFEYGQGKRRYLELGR
Procedure, shortened: (§1)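 Average log2 ratios of fragment over vehicle were obtained by unpaired t-test from global-median-normalised Spectronaut label-free quantities. Proteins with ≥2 unique peptides were included. HEK293T lysate (495 µg per sample) was treated in triplicate with fragment at 200 µM or vehicle for 3 h, then with Biotin-Ahx-Ub-VS at 0.5 µM final for 1 h, and labelled DUBs were NeutrAvidin-enriched and run by diaPASEF LC-MS/MS.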

USP46 = USP46 (UniProt P62068)
Sequence of USP46 (P62068 whole entry): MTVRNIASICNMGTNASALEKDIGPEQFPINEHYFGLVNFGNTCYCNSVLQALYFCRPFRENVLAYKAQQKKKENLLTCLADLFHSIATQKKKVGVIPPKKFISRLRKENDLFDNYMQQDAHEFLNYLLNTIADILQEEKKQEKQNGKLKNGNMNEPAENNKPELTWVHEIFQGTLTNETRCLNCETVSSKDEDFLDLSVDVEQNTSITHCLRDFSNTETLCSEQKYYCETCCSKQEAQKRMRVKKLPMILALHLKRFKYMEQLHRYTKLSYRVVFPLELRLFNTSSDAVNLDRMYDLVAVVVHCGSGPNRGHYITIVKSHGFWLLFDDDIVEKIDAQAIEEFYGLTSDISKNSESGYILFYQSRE
Procedure, shortened: as §1

USP47 = target: T2, USP47 (UniProt Q96K76)
T2 sequence (whole entry): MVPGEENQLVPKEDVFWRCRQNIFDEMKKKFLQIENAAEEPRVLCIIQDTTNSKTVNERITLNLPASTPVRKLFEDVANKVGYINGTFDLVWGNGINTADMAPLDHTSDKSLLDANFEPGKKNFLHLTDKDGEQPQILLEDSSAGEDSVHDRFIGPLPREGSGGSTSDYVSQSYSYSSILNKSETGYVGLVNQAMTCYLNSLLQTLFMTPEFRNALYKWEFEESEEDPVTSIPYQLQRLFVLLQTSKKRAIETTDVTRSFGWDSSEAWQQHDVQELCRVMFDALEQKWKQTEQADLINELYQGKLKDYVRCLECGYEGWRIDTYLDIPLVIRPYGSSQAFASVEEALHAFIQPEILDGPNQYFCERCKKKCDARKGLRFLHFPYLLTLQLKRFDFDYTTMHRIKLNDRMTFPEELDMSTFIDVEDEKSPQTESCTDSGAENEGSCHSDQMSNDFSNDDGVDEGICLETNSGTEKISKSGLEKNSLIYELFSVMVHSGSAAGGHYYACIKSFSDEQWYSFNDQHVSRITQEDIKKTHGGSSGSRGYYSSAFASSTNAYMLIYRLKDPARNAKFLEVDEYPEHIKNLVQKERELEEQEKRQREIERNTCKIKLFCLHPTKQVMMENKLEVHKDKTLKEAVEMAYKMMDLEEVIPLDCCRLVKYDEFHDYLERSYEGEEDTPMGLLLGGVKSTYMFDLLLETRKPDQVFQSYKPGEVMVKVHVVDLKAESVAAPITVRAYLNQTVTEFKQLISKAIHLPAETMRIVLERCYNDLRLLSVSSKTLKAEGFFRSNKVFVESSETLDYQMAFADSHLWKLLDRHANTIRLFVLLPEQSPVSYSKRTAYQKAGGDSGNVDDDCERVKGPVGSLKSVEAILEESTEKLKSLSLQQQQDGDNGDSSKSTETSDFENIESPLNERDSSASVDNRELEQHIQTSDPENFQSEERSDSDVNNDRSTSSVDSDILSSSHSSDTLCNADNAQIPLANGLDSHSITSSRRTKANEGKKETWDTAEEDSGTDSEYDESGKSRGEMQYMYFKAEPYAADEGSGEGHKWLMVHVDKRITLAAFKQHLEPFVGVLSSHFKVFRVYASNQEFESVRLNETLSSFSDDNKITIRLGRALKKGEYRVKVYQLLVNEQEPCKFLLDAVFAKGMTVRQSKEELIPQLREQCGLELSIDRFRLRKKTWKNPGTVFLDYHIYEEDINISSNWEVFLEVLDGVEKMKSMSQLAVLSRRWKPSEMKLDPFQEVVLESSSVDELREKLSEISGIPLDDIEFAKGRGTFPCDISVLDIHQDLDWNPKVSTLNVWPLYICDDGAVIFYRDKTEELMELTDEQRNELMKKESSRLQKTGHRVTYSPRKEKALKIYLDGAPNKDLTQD
Procedure, shortened: as §1

USP48 = target: T3, USP48 (UniProt Q86UV5)
T3 sequence (whole entry): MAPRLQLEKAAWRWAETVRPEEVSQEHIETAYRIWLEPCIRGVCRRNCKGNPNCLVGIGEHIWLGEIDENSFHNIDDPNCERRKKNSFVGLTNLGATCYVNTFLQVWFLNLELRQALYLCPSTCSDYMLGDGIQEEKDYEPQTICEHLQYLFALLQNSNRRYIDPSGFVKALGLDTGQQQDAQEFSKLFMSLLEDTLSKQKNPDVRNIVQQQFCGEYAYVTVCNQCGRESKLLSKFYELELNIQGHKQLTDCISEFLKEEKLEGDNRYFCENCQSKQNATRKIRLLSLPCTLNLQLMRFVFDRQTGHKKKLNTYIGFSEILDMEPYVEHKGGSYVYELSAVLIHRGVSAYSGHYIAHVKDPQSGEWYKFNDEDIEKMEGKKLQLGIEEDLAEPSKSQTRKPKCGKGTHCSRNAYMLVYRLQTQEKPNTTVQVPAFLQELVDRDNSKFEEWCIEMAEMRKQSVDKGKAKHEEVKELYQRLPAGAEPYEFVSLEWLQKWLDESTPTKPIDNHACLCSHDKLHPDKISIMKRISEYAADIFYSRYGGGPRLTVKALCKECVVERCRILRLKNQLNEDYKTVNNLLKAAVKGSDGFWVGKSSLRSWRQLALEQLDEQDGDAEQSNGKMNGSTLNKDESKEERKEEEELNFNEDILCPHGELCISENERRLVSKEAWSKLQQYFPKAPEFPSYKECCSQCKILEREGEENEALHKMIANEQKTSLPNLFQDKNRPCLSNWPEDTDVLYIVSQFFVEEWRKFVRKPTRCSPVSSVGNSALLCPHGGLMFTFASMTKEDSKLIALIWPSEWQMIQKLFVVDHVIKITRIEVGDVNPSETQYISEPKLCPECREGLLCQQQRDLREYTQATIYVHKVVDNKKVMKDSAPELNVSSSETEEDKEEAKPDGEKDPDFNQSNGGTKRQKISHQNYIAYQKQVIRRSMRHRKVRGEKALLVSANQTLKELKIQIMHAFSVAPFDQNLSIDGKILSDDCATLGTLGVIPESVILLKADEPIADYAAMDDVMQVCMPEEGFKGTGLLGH
Procedure, shortened: as §1

USP5 = target: T4, USP5 (UniProt P45974)
T4 sequence (whole entry): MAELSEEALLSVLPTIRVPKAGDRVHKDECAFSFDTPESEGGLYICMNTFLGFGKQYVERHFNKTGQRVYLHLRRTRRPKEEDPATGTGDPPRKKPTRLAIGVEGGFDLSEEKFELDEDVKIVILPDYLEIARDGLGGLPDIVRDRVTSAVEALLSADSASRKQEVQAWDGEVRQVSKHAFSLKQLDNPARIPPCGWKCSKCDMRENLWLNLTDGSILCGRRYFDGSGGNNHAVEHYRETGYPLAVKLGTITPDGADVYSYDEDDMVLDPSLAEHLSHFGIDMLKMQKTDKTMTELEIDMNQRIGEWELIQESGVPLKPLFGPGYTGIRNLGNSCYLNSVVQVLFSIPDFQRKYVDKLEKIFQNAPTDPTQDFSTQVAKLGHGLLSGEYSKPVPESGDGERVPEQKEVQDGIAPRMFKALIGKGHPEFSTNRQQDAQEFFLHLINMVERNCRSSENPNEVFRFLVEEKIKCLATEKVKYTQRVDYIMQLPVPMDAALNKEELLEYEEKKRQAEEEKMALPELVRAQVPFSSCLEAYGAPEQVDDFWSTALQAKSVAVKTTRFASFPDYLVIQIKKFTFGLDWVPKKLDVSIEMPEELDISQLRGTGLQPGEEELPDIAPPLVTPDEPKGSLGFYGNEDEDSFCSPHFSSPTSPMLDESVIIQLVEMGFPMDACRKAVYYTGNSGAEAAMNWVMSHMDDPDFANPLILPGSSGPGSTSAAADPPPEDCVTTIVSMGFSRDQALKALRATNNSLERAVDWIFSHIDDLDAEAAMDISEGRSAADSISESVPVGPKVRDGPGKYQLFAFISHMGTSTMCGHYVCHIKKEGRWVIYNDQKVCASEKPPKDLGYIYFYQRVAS
Procedure, shortened: as §1

USP54 = USP54 (UniProt Q70EL1)
Sequence of USP54 (Q70EL1 whole entry): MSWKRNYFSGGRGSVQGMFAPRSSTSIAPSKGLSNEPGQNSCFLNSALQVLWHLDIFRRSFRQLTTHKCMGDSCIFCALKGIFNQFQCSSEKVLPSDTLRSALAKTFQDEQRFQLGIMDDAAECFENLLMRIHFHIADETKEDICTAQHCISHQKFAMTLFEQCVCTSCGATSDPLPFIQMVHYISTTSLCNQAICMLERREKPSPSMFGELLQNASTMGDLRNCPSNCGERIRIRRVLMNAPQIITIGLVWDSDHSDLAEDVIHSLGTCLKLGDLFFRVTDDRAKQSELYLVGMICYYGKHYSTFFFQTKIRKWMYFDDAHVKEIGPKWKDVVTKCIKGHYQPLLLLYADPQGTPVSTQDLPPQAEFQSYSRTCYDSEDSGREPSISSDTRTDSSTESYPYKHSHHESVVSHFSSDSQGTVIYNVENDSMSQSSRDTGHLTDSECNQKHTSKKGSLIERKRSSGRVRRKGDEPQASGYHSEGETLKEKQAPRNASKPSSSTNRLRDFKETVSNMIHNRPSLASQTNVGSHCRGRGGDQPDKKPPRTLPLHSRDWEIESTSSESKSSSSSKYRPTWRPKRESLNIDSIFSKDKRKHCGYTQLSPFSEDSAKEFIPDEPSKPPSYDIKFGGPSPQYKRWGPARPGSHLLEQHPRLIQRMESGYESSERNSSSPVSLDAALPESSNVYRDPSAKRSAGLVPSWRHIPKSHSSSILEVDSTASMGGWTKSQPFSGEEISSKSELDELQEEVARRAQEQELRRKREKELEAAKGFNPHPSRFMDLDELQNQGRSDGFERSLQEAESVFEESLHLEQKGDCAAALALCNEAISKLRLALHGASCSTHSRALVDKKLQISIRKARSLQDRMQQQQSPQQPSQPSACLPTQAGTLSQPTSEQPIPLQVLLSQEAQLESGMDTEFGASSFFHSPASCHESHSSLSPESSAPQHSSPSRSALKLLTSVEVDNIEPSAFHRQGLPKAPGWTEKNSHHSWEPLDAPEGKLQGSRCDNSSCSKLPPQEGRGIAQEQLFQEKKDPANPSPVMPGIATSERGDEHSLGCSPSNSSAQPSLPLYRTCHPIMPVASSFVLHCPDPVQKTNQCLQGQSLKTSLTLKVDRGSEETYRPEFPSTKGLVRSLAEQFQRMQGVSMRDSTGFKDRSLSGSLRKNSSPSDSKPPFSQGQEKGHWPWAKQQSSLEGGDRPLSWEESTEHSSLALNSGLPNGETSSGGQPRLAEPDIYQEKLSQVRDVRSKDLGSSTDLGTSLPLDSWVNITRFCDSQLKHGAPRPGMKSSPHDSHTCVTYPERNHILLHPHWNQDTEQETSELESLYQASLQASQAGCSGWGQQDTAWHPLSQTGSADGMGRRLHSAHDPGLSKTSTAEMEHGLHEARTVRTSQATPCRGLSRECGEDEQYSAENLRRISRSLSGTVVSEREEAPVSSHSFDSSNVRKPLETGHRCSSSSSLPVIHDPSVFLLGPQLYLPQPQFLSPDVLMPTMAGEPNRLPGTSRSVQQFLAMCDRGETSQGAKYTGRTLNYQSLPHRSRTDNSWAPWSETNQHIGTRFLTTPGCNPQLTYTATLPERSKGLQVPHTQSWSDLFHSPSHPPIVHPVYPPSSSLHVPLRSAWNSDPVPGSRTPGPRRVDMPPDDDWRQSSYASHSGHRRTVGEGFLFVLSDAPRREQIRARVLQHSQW
Procedure, shortened: as §1

USP7 = USP7 (UniProt Q93009)
Procedure, shortened: as §1

USP8 = target: T5, USP8 (UniProt P40818)
T5 sequence (whole entry): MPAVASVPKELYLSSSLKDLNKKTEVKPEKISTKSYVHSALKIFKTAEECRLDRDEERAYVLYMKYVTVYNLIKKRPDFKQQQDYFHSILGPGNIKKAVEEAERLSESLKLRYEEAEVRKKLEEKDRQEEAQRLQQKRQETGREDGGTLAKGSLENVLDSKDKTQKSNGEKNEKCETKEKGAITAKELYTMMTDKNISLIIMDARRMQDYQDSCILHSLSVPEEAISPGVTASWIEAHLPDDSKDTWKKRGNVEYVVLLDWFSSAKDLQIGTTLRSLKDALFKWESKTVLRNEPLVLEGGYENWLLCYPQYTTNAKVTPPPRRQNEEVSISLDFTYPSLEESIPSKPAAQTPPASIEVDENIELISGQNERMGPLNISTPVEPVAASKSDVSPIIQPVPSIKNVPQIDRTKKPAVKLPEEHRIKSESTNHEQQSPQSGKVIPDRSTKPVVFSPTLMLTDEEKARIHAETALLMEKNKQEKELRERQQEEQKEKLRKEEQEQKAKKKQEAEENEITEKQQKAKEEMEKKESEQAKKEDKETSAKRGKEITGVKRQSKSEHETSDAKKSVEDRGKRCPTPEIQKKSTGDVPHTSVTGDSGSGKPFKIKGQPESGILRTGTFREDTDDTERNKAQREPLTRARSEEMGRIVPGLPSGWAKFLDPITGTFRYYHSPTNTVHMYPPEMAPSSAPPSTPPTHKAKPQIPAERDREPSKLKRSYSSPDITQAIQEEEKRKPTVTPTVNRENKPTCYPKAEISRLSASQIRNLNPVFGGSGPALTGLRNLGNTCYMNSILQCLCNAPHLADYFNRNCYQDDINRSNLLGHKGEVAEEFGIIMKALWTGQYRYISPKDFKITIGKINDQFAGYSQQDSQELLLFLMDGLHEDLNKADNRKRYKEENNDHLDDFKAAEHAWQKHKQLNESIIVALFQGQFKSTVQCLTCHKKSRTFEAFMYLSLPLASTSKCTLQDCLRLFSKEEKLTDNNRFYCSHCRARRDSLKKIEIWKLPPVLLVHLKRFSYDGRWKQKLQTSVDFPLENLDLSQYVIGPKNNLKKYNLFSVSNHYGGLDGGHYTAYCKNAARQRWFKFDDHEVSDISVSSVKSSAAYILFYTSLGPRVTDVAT
Procedure, shortened: as §1

USP9X = USP9X (UniProt Q93008)
Sequence of USP9X (Q93008 whole entry): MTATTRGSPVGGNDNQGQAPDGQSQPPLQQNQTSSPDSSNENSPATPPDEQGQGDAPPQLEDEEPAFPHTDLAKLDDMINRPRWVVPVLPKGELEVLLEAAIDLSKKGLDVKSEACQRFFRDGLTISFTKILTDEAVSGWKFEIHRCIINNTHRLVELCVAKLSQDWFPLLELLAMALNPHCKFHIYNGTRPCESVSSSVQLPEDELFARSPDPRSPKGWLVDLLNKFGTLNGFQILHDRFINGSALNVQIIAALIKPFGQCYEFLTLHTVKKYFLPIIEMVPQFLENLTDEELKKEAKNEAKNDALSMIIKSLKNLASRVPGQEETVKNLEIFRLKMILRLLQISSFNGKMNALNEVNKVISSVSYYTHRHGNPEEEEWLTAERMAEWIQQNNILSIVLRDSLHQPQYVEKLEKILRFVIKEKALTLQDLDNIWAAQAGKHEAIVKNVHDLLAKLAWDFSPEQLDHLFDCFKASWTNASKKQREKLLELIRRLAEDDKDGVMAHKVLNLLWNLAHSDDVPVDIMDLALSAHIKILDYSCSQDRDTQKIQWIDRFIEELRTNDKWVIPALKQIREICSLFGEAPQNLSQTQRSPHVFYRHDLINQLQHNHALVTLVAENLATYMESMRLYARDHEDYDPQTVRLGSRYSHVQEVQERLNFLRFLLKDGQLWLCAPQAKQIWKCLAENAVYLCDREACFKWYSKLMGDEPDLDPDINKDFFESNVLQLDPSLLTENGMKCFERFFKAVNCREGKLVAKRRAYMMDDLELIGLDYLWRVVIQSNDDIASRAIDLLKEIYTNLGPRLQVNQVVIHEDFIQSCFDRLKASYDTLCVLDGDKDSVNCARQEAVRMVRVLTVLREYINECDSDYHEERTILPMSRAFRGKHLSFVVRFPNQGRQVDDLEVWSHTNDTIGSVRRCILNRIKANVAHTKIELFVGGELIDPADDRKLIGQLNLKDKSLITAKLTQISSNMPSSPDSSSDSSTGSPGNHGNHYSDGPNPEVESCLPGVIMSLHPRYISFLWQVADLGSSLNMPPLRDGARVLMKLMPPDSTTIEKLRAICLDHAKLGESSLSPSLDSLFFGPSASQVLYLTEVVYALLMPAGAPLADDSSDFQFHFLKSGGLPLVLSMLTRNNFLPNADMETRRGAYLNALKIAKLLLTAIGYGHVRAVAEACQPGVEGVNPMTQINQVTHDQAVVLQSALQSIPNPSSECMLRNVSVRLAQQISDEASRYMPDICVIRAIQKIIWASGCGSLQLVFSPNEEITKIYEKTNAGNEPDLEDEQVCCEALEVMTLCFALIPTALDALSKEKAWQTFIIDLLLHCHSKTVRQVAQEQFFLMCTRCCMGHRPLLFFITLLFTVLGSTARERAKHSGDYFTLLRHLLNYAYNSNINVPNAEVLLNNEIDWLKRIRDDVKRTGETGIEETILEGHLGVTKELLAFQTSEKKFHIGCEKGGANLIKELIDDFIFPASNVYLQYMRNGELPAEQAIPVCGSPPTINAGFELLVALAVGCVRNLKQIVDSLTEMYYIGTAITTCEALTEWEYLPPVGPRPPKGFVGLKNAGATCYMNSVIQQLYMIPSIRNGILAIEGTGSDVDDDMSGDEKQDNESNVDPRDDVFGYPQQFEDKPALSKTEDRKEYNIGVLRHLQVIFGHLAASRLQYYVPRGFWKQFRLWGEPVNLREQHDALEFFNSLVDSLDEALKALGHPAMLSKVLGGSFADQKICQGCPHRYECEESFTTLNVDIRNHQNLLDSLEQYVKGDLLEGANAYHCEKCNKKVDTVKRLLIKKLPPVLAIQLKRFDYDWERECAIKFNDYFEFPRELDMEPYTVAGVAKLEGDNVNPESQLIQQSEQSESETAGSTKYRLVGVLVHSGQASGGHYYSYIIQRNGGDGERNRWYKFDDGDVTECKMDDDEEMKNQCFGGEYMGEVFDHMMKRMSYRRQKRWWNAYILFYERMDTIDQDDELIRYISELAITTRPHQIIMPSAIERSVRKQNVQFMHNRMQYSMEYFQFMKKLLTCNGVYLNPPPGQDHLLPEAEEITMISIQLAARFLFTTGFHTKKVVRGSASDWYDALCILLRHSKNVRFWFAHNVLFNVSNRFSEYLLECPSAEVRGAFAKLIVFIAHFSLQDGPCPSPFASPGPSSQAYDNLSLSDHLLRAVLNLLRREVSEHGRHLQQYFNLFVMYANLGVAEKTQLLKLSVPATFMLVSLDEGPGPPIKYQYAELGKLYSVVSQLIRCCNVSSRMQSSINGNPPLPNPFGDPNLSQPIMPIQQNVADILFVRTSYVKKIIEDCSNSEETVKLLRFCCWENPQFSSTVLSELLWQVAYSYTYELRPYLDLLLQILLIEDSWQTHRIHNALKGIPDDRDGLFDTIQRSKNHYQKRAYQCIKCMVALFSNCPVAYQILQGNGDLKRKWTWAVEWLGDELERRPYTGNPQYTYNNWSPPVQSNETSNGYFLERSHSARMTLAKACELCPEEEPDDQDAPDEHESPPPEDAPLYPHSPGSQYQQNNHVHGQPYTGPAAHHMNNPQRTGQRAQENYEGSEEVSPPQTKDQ
Procedure, shortened: as §1

UniProt O00487 = target: UniProt O00487
Sequence of UniProt O00487 (O00487 whole entry): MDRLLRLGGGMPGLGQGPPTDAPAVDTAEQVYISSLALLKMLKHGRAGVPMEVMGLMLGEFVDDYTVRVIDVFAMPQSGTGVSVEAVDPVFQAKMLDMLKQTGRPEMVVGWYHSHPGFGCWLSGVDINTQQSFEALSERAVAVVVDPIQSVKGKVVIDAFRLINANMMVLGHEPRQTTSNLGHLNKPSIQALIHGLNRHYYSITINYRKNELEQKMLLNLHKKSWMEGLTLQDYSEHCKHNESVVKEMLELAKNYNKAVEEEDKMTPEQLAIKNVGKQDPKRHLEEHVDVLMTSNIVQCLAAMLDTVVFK
Procedure, shortened: as §1

Measured: log2 ratio of Biotin-Ahx-Ub-VS probe labelling

O=C(CCl)N1CCC(c2noc3cc(F)ccc23)CC1
active: USP7 -1.81
inactive: USP42 0.542 | USP46 -0.343 | USP47 -0.18 | USP48 -0.806 | USP5 0.182 | USP54 0.351 | USP8 -0.0714 | USP9X -0.201 | UniProt O00487 -0.0622
